The record followed here is PubChem BioAssay (NCATS).

Inconclusive results are not listed. A call without a number means that no potency is given here. Activity calls are given as the source filed them. Calls follow the shape of the full dose curve.
Potency is read from the fitted curve at half-maximal effect.

A short description of this assay: Cytotoxicity counterscreen for inhibitors of SARS-CoV-2 cell entry (AID 1645845). Also: nearly all actives have a fitted effect of over 50% in size. The settings on record: cell viability (SARS-CoV-2 entry assay cells); series mostly up to 57.1 µM. In short, it runs like this: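 ATP-content luminescence (ATPLite 1step, 15 min RT) read after 48 h compound exposure of Expi293F cells stably expressing human ACE2; normalized to cells-only wells and media-only wells.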
Background: The purpose of a counterscreen is to sort out artefacts and off-target activity.
For `CCN(CC)CCCC(C)Nc1ccnc2cc(Cl)ccc12` (stereo not drawn), the Potency result was “inactive”.

Regarding `Cc1nc(Nc2ncc(C(=O)Nc3c(C)cccc3Cl)s2)cc(N2CCN(CCO)CC2)n1`, the Potency result is “inactive”.

For the compound `CN1CCN(C2=Nc3cc(Cl)ccc3Nc3ccccc32)CC1`, the Potency entry was “inactive”.

Take `CC(=O)N(O)CCCCCNC(=O)CCC(=O)N(O)CCCCCNC(=O)CCC(=O)N(O)CCCCCN`: the Potency was 25.1 µM (active).

On to `CN(C)CCc1c[nH]c2ccc(C[C@H]3COC(=O)N3)cc12`, for which the Potency result was “inactive”.

As for `OCCN(CCO)c1nc(N2CCCCC2)c2nc(N(CCO)CCO)nc(N3CCCCC3)c2n1`, the Potency result was “inactive”.

Turning to `CCCN(CCc1cccs1)[C@H]1CCc2c(O)cccc2C1`, the Potency result was “inactive”.

On to `CC1=C(C(=O)O)N2C(=O)[C@@H](NC(=O)[C@H](N)c3ccc(O)cc3)[C@H]2SC1`, for which the Potency result is “inactive”.

Turning to `O=NN(CCCl)C(=O)NCCCl`, the Potency entry is “inactive”.

Turning to `COc1ccc(-c2cc(=S)ss2)cc1`, the Potency entry was “inactive”.

Turning to `Cc1ccccc1C(OCCN(C)C)c1ccccc1` (stereo not drawn), the Potency entry was “inactive”.

As to `CN(C)CC/C=C1\c2ccccc2COc2ccccc21`, the Potency entry is “inactive”.

For the compound `Cc1onc(-c2c(Cl)cccc2Cl)c1C(=O)N[C@@H]1C(=O)N2[C@@H]1SC(C)(C)[C@@H]2C(=O)O`, the Potency result was “inactive”.

In the case of `CCCCc1ncc(/C=C(\Cc2cccs2)C(=O)O)n1Cc1ccc(C(=O)O)cc1`, the Potency entry was “inactive”.

Regarding `OCCOCCN1CCN(C(c2ccccc2)c2ccc(Cl)cc2)CC1` (stereo not drawn), the Potency result is “inactive”.

As to `O=C(CCCN1CCC(O)(c2ccc(Cl)cc2)CC1)c1ccc(F)cc1`, the Potency result is “inactive”.

`CC(CN1c2ccccc2Sc2ccccc21)N(C)C` (stereo not drawn): the Potency result is “inactive”.

For the compound `Cc1onc(-c2ccccc2Cl)c1C(=O)N[C@@H]1C(=O)N2[C@@H]1SC(C)(C)[C@@H]2C(=O)O`, the Potency result was “inactive”.
